Results published in ChEMBL document CHEMBL3433997, “St. Jude Leishmania screening dataset” (2016).

How the values were obtained:
Type in all cases: functional
[1] = target: Solute carrier family 2, facilitated glucose transporter member 1 (Homo sapiens) (UniProt P11166); assay: ST_JUDE_LEISH: Cytotoxicity at 2uM final concentration against transgenic Leishmania Mexicana promastigotes LmGLUT1 that are glucose transport deficient and complemented with the human glucose transporter GLUT1. Activity is measured by DNA content using SYBR green in vitro
[2] = target: Hexose transporter 1 (Plasmodium falciparum) (UniProt O97467); assay: ST_JUDE_LEISH: Cytotoxicity at 2uM final concentration against transgenic Leishmania Mexicana promastigotes LmPfHT that are glucose transport deficient and complemented with the Plasmodium falciparum hexose transporter. Activity is measured by DNA content using SYBR green in vitro
[3] = target: Glucose transporter (Leishmania mexicana) (UniProt O61059); assay: ST_JUDE_LEISH: Cytotoxicity at 2uM final concentration against transgenic Leishmania Mexicana promastigotes LmGT2 that are glucose transport deficient and complemented with the L. Mexicana glucose transporter 2. Activity is measured by DNA content using SYBR green in vitro

Sequence of Solute carrier family 2, facilitated glucose transporter member 1 (Homo sapiens) (P11166 whole entry): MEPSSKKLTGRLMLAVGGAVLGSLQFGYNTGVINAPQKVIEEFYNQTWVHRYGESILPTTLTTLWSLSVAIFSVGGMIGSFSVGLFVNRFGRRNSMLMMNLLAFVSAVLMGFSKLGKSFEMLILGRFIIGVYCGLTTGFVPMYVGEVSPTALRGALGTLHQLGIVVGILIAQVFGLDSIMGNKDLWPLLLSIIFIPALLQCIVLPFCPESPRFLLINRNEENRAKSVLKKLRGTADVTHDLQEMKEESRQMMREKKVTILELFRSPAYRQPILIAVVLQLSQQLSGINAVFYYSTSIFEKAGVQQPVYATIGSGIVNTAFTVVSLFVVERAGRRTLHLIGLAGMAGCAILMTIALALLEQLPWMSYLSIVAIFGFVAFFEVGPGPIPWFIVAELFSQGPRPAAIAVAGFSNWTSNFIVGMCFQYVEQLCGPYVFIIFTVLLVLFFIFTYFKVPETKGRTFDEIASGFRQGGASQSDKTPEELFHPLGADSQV

Structure (SMILES)	inhibition [1] [%]	inhibition [2] [%]	inhibition [3] [%]
O=C(Nc1cccc(-c2cc(-c3c(Cl)cccc3Cl)no2)c1)c1cncc(-c2cccs2)c1	16	11.1	10.8
COc1ccc(NC(=O)Nc2cccc(-c3ccc(-c4nc5cccc(C)c5[nH]4)s3)c2)cc1	6.52	5.29	3.22
O=C(CSc1cccc[n+]1[O-])c1ccc(Cc2ncc(C(F)(F)F)cc2Cl)s1	9.45	9.48	10.7
COC(=O)c1ccccc1COc1ccc(CC2(NC(=O)[C@H](Nc3ccc(C#N)c4ccccc34)C(C)(C)C)CCCC2)cc1	4.44	4.29	2.22
O=[N+]([O-])c1ccc(C(O)CNCCc2ccccc2)cc1OCc1ccccc1 (stereo not drawn)	14.1	14	15
CNC(=O)c1ccccc1Nc1nc(Nc2ccc(CCN3CCN(C)CC3)cc2)ncc1Cl	74.6	74.2	56
CCC(C)(C)c1ccc(OCCCC(=O)Nc2ccc(Cl)c([N+](=O)[O-])c2)c(C(C)(C)CC)c1	0.37	0.79	1.34
CCn1cc(C=C2Oc3c(ccc(O)c3CN3CCCCC3)C2=O)c2ccccc21	5.49	4.09	3.27
Clc1ccc2c(NCc3ccc4c(c3)OCO4)ccnc2c1	6	8.03	4.15
CN(CCN1CCC(c2c[nH]c3ccccc23)CC1)C(=O)OCCCCCNC(=O)/C=C/c1ccc(Cl)c(Cl)c1	9.15	10.3	8.82
COc1cc2ncnc(Nc3ccc4nc(-c5ccccc5)[nH]c4c3)c2cc1OC	4.22	3.9	2
N#CC(c1ccc(Cl)cc1)c1ccc2c(C(F)(F)F)cc(C(F)(F)F)nc2n1 (stereo not drawn)	2.34	2.87	0.92
CC(O)C1CCCCN1C(=O)c1ccc(-c2ccc(-c3nc4ccccc4[nH]3)s2)cc1 (stereo not drawn)	-1.19	-3.15	-1.69
COc1cccc(Nc2nc(C)cc(NC3CCN(Cc4ccccc4)CC3)n2)c1	5.81	3.9	0.8
CCNc1cc(C(=O)N[C@@H](Cc2ccccc2Cl)[C@H](O)CNC(C)CCCC(C)C)cc(N2CCCCS2(=O)=O)c1 (stereo partly drawn)	-2.6	0.93	-2.24
CN(C)CCCNCc1ccc(-c2ccc(F)c(Cl)c2)o1	-0.74	0.82	-0.76

Structure (SMILES)	inhibition [1] [%]	inhibition [2] [%]	inhibition [3] [%]
Cc1ccc(Nc2ccnc(Nc3ccc(F)c(Cl)c3)n2)cc1O	6.74	10.4	2.04
O=C(NCCN1CCOCC1)c1ccc(N2CCC(Oc3ccc4ccccc4c3)CC2)nc1	7.02	6.04	6.12
CC(Oc1cc(-n2cnc3ccc(NC(=O)CCN4CCCCC4)cc32)sc1C(N)=O)c1ccccc1Cl (stereo not drawn)	16.8	9.84	6.83
CCN(CCCN1CCCCC1)c1cc(C)nc(Nc2cc(Br)ccc2C)n1	-1.93	-0.61	-0.36
O=C(NCCCCN1CCC(c2ccc3c(c2OCCN2CCCC2=O)CCCC3)CC1)c1ccc(-c2ccc(C(F)(F)F)cc2)cc1	-1.16	0.75	-0.45
CC(=O)Nc1nc(C(=O)Nc2ccc(-c3ccc(-c4nc5cccc(C)c5[nH]4)cc3)cc2)cs1	10.7	9.18	6.38
CS(=O)(=O)c1ccccc1CNC(=O)c1ccc(-c2cccc(-c3nc4cc(C(F)(F)F)ccc4[nH]3)c2)cc1	2.96	2.74	2.22
C=C(C)CSc1nc2c(c(=O)n1CCc1ccccc1)C1(CCCC1)Cc1ccccc1-2	5.95	5.36	5.02
Cc1ccc(CNc2cc(C(F)(F)F)nc(-c3ccc(S(C)(=O)=O)cc3)n2)cc1	9.86	11.2	9.59
O=C(Nc1ccc(Cl)cc1F)N[C@H]1CCN(CCCCCNC(=O)C2CC2c2ccc(Cl)c(Cl)c2)C1 (stereo partly drawn)	8.35	8.26	8.63
COc1ccc2nccc(NC(=O)C3(O)CCC(NCc4ncc5c(c4Cl)OCCO5)CC3)c2n1 (stereo not drawn)	7.91	8.5	2.13
CCN(CC)CCN(Cc1ccc(-c2ccc(C(F)(F)F)cc2)cc1)C(=O)Cn1c(CCc2cccc(F)c2F)nc(=O)c2ccc(C(F)(F)F)cc21	1.5	1.49	1.99
O=C(Nc1ccc(OC2CCN(Cc3ccsc3)CC2)c(Cl)c1)c1ccc(F)cc1	4.89	2.78	2.62
c1ccc(Oc2ccc(Nc3ccnc4cc(-c5ccc(CNCCN6CCOCC6)o5)ccc34)cc2)cc1	2.2	2.86	0.92
Clc1cccc(C23N/C(=N\c4nc5ccccc5[nH]4)NC2(c2ccccc2)N/C(=N\c2nc4ccccc4[nH]2)N3)c1 (stereo not drawn)	5.03	4.69	4.94
